The list is not random: actives were taken first. Their share in the collection is about 3.3%.
PRMT1 FP inh: PRMT1 methyltransferase inhibitors, primary screen, biochemical, fluorescence polarization | Protein arginine N-methyltransferase 1 (Homo sapiens), Q99873 | recombinant PRMT1, activity-based probe fluorescence polarization | inhibition, % at 2.79 µM | 370,000 tested, 1.3% active | AID 652257, 2013;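 active = inhibition above about 21% made by adding two undisclosed values, limit read from the data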
NOD2 RIPK2 PPI: NOD2-RIPK2 binding disruptors in cells, primary screen, fluorescence, CHO cells, BLA complementation; CCF4 ratio; inhibition, % at 4.98 µM; 360,000 tested, 0.38% active; AID 624267, 2012; in the data active = inhibition above about 21%;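 also: 0% = vehicle only and 100% = reference blocker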
rCAG binder: binders of r(CAG) RNA repeats, primary screen, biochemical, fluorescence. r(CAG) RNA repeat, TO-PRO-1 dye displacement fluorescence. inhibition, % at 3 µM. 370,000 tested, 1.3% active. AID 651821, 2012;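 active = inhibition above the plate cutoff, the mean of all test compounds on that plate plus 3 SD, cut at about 35% in these data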;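 also: 0% = DMSO alone and 100% = 100 µM mitoxantrone as full dye displacement; higher means more dye released from RNA so lower well fluorescence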
TLR4-MyD88 BLA: inhibitors of TLR4-MyD88 association in cells, primary screen, cell-based, HeLa CL3-4, BLA complementation, FRET ratio. Toll-like receptor 4 (Homo sapiens) + Myeloid differentiation primary response protein …. HeLa CL3-4 TLR4/MyD88 BLA complementation. inhibition, % at 8.4 µM. 200,000 tested, 0.18% active. AID 861, 2007; in the data active = inhibition above about 25%;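 also: 0% = vehicle and 100% = reference inhibitor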
TLR9-MyD88 inh: inhibitors of TLR9-MyD88 association in cells, primary screen, cell-based, CHO, BLA complementation, fluorescence; inhibition, % at 4.98 µM; 340,000 tested, 0.21% active; CCF4 FRET ratio;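 active = inhibition above the mean over all tested compounds plus 3 SD, cut at about 21% in these data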;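 also: 0% = DMSO only wells and 100% = clavulanate BLA inhibitor control wells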
ABHD5-PLIN5 inh: ABHD5-PLIN5 interaction inhibitors, primary screen, cell lysate, split luciferase complementation, luminescence; inhibition, % at 4 µM; 360,000 tested, 0.78% active; Split G. princeps luciferase complementation, 4 h; Perilipin-5 (Homo sapiens) + 1-acylglycerol-3-phosphate O-acyltransferase ABHD5 (Homo …;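 active = inhibition above the mean inhibition across every tested compound plus 3 SD, cut at about 22% in these data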;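 also: 0% = DMSO only wells and the 100% control is not disclosed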
Target sequence (Q00G26 whole entry, looked up): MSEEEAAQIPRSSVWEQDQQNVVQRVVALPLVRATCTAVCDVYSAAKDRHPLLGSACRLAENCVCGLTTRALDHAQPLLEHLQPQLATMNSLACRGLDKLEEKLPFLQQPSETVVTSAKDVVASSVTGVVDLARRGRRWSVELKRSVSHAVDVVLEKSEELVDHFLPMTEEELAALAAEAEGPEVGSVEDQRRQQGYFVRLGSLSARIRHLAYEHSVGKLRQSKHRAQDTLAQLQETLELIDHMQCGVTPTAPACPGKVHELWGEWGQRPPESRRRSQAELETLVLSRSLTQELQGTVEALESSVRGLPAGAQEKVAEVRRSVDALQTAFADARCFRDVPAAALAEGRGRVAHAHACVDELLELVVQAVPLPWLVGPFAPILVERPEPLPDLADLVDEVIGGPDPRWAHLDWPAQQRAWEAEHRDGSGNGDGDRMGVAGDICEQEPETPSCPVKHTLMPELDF
Target sequence (Q8WTS1 whole entry, looked up): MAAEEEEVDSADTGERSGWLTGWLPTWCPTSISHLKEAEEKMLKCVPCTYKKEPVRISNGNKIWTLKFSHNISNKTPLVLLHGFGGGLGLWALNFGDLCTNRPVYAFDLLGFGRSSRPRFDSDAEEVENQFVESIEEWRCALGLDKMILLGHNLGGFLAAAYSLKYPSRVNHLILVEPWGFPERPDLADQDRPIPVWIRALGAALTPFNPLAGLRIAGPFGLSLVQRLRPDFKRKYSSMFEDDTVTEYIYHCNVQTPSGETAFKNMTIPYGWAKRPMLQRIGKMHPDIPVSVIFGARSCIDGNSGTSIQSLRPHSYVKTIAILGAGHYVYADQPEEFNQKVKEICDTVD
ABHD5-PLIN5 conf: ABHD5-PLIN5 interaction inhibitors, confirmation, biochemical, luminescence. 2,200 tested, 67% active. inhibition, % at 4 µM. shares compounds with ABHD5-PLIN5 inh; in the data active = inhibition above about 23%;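 also: 0% = DMSO vehicle wells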
HNF4 split-luc: HNF4 dimerization inhibitors, counter-screen for ABHD5-PLIN5 interaction inhibitor project, biochemical, split-luciferase complementation, luminescence. shares compounds with ABHD5-PLIN5 inh. inhibition, % at 4 µM. 2,200 tested, 77% active. AID 651674, 2012;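 active = mean inhibition across replicate wells exceeding the computed hit threshold, cut at about 13% in these data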;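 also: light from luciferase halves that rejoin when HNF4 fusion proteins dimerize; 0% = DMSO only wells and the 100% control is not given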
* = called active by the depositor; nt = no result shown.

SMILES	PRMT1 FP inh	NOD2 RIPK2 PPI	rCAG binder	TLR4-MyD88 BLA	TLR9-MyD88 inh	ABHD5-PLIN5 inh	ABHD5-PLIN5 conf	HNF4 split-luc
C=C(C(=O)c1ccccc1)C(CC(=O)c1ccccc1)c1ccccc1 (configuration not stated)	-3.6	3.9	-1.3	-1.6	-1.7	4.9	nt	nt
O=C(CCl)N1N=C(c2ccco2)CC1c1ccco1 (configuration not stated)	38.1*	-15.9	15.0	nt	-1.9	38.4*	24.8*	21.8*
Cc1ccc(C(=O)N/C(=C\c2ccc(-c3ccc(Br)cc3)o2)C(=O)NCCCN(C)C)cc1	0.7	5.3	12.1	2.2	2.6	35.7*	21.4	2.2
CCCCOCCCNC(=O)C[C@@H]1C[C@@]2(C(=O)OC)CC(C)(C)CC=C2N(Cc2ccccc2)C1=O	-5.4	4.1	-0.9	nt	nt	7.1	nt	nt
C[C@@H]1CN([C@H](C)CO)C(=O)c2cc(NC(=O)Nc3ccccc3)ccc2O[C@@H](C)CCCCO[C@H]1CN(C)S(=O)(=O)c1ccc(F)cc1	1.6	nt	nt	nt	nt	nt	nt	nt
Cc1cn2c(=O)c(C(=O)N3CCN(c4ccccc4F)CC3)cnc2s1	-0.4	1.1	-2.9	nt	-7.9	-2.6	nt	nt
COc1nc(=O)n(C2C=CC(=O)O2)cc1F (configuration not stated)	-2.5	-8.1	0.6	nt	-6.2	40.9*	52.3*	34.3*
NC(=O)CCN1CCN(CCOC2Cc3cc(Cl)ccc3Sc3ccccc32)CC1 (configuration not stated)	-3.8	-4.7	-4.6	-10.2	3.8	24.8*	22.2*	6.5
O=C(COC(=O)C1CC1)NCCNC(=O)COC(=O)C1CC1	1.4	-2.3	-0.6	nt	-5.8	85.9*	5.4	1.4
COc1ccc(CNC(=O)COC(=O)c2cc(-c3ccco3)nc3ccccc23)cc1	nt	nt	nt	6.8	nt	nt	nt	nt
NC(=O)c1ccc(-c2ccc(Br)cc2)o1	1.3	-1.1	0.9	-0.1	-1.4	11.9	nt	nt
Fc1ccccc1CNC(=S)Nc1cccc(C(F)(F)F)c1	-2.5	5.5	1.7	6.0	5.0	-4.3	nt	nt
Cc1noc(NS(=O)(=O)c2ccc(NC(=O)c3nn(-c4ccc(F)cc4)ccc3=O)cc2)c1C	1.9	-3.3	30.6	nt	0.9	0.8	nt	nt
CC1CCCN(S(=O)(=O)c2ccc(NC(=O)C3CCN(C(=O)c4ccco4)CC3)cc2)C1 (configuration not stated)	-2.7	-0.1	4.8	nt	-1.4	24.1*	4.3	0.4
Nc1ccccc1C(=O)NC12CC3CC(CC(C3)C1)C2	-1.4	-1.8	-2.7	nt	-0.2	-1.8	nt	nt
O=C(c1ccccc1)c1c[nH]c2ccccc12	-3.3	3.4	0.5	nt	-3.4	-6.3	nt	nt
COc1cccc(C2CC(c3ccccc3Cl)Nc3nc(N)nn32)c1 (configuration not stated)	1.0	-26.7	4.7	-5.0	-5.0	23.5*	6.7	1.8
COc1ccc(NCc2nc3ccccc3n2CCOc2ccccc2)cc1	-1.9	4.8	0.9	-10.7	16.8	29.3*	6.4	1.6
CCN1C(=O)S/C(=C/c2ccsc2)C1=O	1.3	-4.8	2.2	-3.2	-1.0	3.0	nt	nt
CC(=O)c1cc(-c2ccc3nonc3c2)c(=O)n2c1CCC2	-1.5	nt	0.3	nt	nt	nt	nt	nt
CN(C)CCn1cnc2c(c1=N)C(c1ccccc1)c1ccc3ccccc3c1O2 (configuration not stated)	1.8	18.1	13.5	nt	-11.5	25.9*	14.4	0.4
O=c1[nH][nH]c2c1[C@H](c1ccccc1)O[C@H](C1CCCCC1)C2	2.1	-6.8	14.3	nt	nt	31.0*	33.7*	44.2*
CN1C(=S)N(c2cccnc2)C(=O)/C1=C\c1ccc(C(C)(C)C)cc1	-1.6	3.4	7.7	-2.9	4.7	37.8*	64.5*	54.6*
O=c1c(C(c2ccc(O)cc2)c2c(O)nc3n(c2=O)CCS3)c(O)nc2n1CCS2	19.3	-4.2	2.7	-9.2	-5.8	53.1*	89.5*	79.3*
COc1ccc(Cl)cc1-c1cc(C(=O)NCc2cccs2)[nH]n1	3.0	-7.3	3.5	nt	nt	2.7	nt	nt
SMILES	PRMT1 FP inh	NOD2 RIPK2 PPI	rCAG binder	TLR4-MyD88 BLA	TLR9-MyD88 inh	ABHD5-PLIN5 inh	ABHD5-PLIN5 conf	HNF4 split-luc
COCc1cc(CNC(=O)C2CCC(=O)N(Cc3ccccc3OC)C2)[nH]n1 (configuration not stated)	-2.6	2.4	-0.3	nt	-8.1	24.4*	-0.9	-1.9
CC(C)(C)c1ccc(-c2cc(NC(=O)Cc3c[nH]c4ccccc34)ccc2Nc2cccnc2)cc1	4.7	nt	17.4	nt	nt	nt	nt	nt
O=C(COC(=O)CCC(=O)c1ccc(Cl)cc1)NCc1ccco1	8.8	1.6	2.1	-6.9	7.9	24.9*	10.6	7.5
CC(=O)c1cccc(NC(=O)c2cnn3c(C)cc(C)nc23)c1	8.2	nt	nt	nt	nt	nt	nt	nt
CCCCN(C(=O)C(C)Oc1ccc(Br)cc1)c1c(N)n(Cc2ccccc2)c(=O)[nH]c1=O (configuration not stated)	0.8	2.0	-0.6	nt	-8.0	1.6	nt	nt
Cc1cccc(NC(=O)C2CCCN2S(=O)(=O)c2ccc(Cl)cc2)n1 (configuration not stated)	1.7	6.8	-6.8	nt	-2.3	-7.8	nt	nt
CC[C@@H](C)[C@@H]1CN([C@@H](C)CN2CCC[C@H]2CN2C(N)=NC[C@@H]2Cc2ccccc2)C(=N)N1CCCC1CCCC1	1.5	6.2	13.5	nt	0.9	28.8*	10.6	-1.1
O=C(CN1C(=O)C2C3C=CC(C3)C2C1=O)OCC(=O)c1ccc(Cl)c([N+](=O)[O-])c1 (configuration not stated)	-3.9	8.8	5.8	nt	-3.9	-1.1	nt	nt
CCOC(=O)C1(Cc2ccccc2)CCN(Cc2ccc3c(c2)OCCO3)CC1	-3.1	-4.5	-6.6	-13.3	8.1	-3.4	nt	nt
CN(C)CCNC(=O)/C(=C/c1ccc(-c2ccc(Cl)cc2Cl)o1)NC(=O)c1ccccc1	-3.9	-1.9	9.7	-9.0	2.9	35.2*	7.0	12.1
O=C(C=Cc1ccccn1)c1ccccc1O	11.7	7.0	3.0	nt	2.1	66.7*	98.6*	88.8*

Screening data as filed in PubChem.
